Source: PubChem BioAssay
IL-1B inflam inh: inhibitors of inflammasome signaling (IL-1 beta secretion) | THP-1 LPS/ATP IL-1B secretion, AlphaLISA, 16 h; active compounds read low | activity change, % at 57.5 µM | hit rate 4.7% among 360,000; in the data active means activity change below about -50%; inconclusive means mostly about -30% to -49%
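Secreted IL-1B measured by AlphaLISA bead assay after 16 h compound exposure of THP-1 cells; compounds (final up to 57.5 uM) added 1 h before LPS (250 ng/mL) and ATP (1.25 mM) stimulation; lower signal means less secretion.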
ELG1 DNA repair: ELG1-dependent DNA repair inhibition. Potency, µM (doses to about 46.1 µM), inactives show at the top dose activity change, negative = inhibition, most hits filed as inhibitors. AID 504467. HEK293T ELG1-luciferase reporter, luminescence, 16 h; DNA damage induced by 5-fluorouridine. hit rate 2.3% among 330,000; further: potency means the concentration at half of the fitted maximal effect; nearly all actives have a fitted effect of over 55% in size
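Step one: seed 2,000 cells per well. Step two: pin-transfer compound or DMSO alongside 5-fluorouridine. Step three: incubate 16 hr, 37 °C, 5% CO2. Step four: add ONE-Glo, wait 30 min, read luminescence.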
TDP1 block: TDP1 (human) enzyme inhibition; Q9NUW8; recombinant TDP1, AlphaScreen DNA substrate cleavage; Potency, µM (series often up to 130 µM), for the others: at the highest dose activity change, negative = inhibition, hits mostly inhibitors; hit rate 0.28% among 350,000; AID 485290; further: potency means the concentration at half of the fitted maximal effect; nearly all actives have a fitted effect of over 40% in size
Target sequence (Q9NUW8 whole entry, looked up): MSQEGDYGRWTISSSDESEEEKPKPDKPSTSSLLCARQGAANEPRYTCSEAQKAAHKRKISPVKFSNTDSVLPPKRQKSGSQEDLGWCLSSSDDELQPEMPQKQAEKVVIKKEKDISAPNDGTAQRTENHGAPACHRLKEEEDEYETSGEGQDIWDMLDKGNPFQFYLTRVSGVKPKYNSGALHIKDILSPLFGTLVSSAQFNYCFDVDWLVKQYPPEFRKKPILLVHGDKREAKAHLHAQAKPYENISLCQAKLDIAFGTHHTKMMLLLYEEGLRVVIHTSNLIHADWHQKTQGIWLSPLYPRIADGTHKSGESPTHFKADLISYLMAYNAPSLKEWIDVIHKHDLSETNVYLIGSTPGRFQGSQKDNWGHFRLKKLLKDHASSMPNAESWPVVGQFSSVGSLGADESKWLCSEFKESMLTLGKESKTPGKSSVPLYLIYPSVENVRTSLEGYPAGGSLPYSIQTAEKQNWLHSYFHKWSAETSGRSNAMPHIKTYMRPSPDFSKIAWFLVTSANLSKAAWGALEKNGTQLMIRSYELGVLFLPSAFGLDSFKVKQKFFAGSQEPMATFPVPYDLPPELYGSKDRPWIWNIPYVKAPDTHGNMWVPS
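AlphaScreen read-out: signal falls as enzyme removes the 3' tyrosine-FITC from a 5'-biotinylated DNA oligo (15 nM, 5 min, RT). Enzyme was E. coli-made recombinant Tdp1 at 1 nM, exposed to compound for 15 min beforehand; beads 10 ug/ml, 10 min.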
Giardia killer: kills Giardia lamblia; activity change, % at 7.66 µM, hits read low; hit rate 0.15% among 340,000; Giardia lamblia trophozoite viability; in the data active means activity change below about -80%; inconclusive means between about -30% and that limit;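 further: parasites exposed to compound for two days anaerobically before the ATP read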
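Giardia lamblia trophozoites (100 cells/well) were incubated with compounds for 48 h at 37 deg C under anaerobic conditions. Viability was read as ATP content by one-step luminescence after 15-30 min at room temperature.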
DT40 TDP1 CPT: growth inhibition of DT40 Tdp1-/-;hTDP1 cells with camptothecin (screen for TDP1 inhibitors); AID 686979; Potency, µM (doses to about 46.2 µM), inactives show top-dose activity change, negative = growth inhibition, usual class: inhibitors; hit rate 12% among 420,000; chicken DT40 Tdp1-/-;hTDP1 cells + 20 nM CPT, ATP luminescence, 48 h; further: potency means the concentration at half of the fitted maximal effect; nearly all actives have a fitted effect of over 55% in size
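Chicken DT40 Tdp1-/- cells stably complemented with human TDP1 were seeded at 400 cells/well in medium containing 20 nM camptothecin, exposed to pin-transferred compounds, and grown at 37 °C for at least 48 hr. Viability was read as ATP luminescence.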
TDP1 cell noCPT: qHTS for Inhibitors of human tyrosyl-DNA phosphodiesterase 1 (TDP1): qHTS in cells in absence of CPT; DT40 Tdp1-/- hTDP1 cells, no CPT, ATP luminescence, 48 h; Potency, µM (doses to about 46.2 µM), for the others: at the top dose activity change, negative = growth inhibition, actives largely listed as inhibitors; hit rate 15% among 420,000; AID 686978, 2013; further: potency means the concentration at half of the fitted maximal effect; nearly all actives have a fitted effect of over 55% in size
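Luminescent ATP content (CellTiter-Glo) served as the growth readout. Knockout chicken DT40 cells expressing human TDP1 were exposed to compounds without camptothecin for a minimum 48 hr at 37 °C.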
Starred values were filed as active, the others as inactive; i = inactive; ? = inconclusive; / = no result shown; [ ] = dose if it differs, or a comment. A selection: hits, their analogues and other compounds. The true share with any hit is near 19%. Unless noted, the call rests on the fitted dose curve; in most records, active means well fitted curve in the direction sought with a large enough effect; inconclusive means small, poorly fitted or top-dose-only effect, or another doubt; inactive means no such curve, though single readings can be large; an effect the other way counts as inactive or inconclusive. On the % scale 0 is the no-effect control and ±100 the full control effect.

SMILES | IL-1B inflam inh | ELG1 DNA repair | TDP1 block | Giardia killer | DT40 TDP1 CPT | TDP1 cell noCPT
Cc1oc(-c2cccs2)nc1CN1CC[C@@](O)(c2ccccc2)[C@H]2CCCC[C@@H]21 | -74* | 14% | 3% | -12 | ? | ?
CC(C)CCNc1ncnc2c1cnn2Cc1ccccc1Cl | -15 | ? | / | 19 | 29µM* | ?
Cc1ccc(F)c(S(=O)(=O)NC(=O)C2(C)CCN2C(=O)c2ccccc2)c1 (stereo not given) | 31 | / | / | / | -5% | -7%
CN1CCN(C(=O)c2ccc(N(Cc3ccc(Cl)cc3)S(C)(=O)=O)cc2)CC1 | 13 | 0% | 7% | 8 | -7% | -12%
CCc1ccccc1NC(=O)c1ccc2c(c1)nnn2C1CCCC1 | / | / | -3% | / | 26µM* | ?
Cc1cc2c(c(-c3cnccn3)c1)OC(CNC(=O)c1ccccc1C(F)(F)F)C2 (stereo not given) | / | / | / | / | -3% | -10%
Cc1cc(S(=O)(=O)Nc2ccccc2C)ccc1F | 6 | -12% | 5%[56.1 µM] | 10 | 1% | -19%
O=c1c2ccccc2nnn1COc1cccc(Cl)c1 | -19 | ? | -10% | -20 | -29% | 18µM*
COc1ccc(-c2c(-c3ccsc3)oc3ccc(N4CCOCC4)cc23)cn1 | -11 | / | / | ? | ? | 16µM*
Cc1cc(N2CCCCC2)nc2ccc(NC(=O)c3cccc(Cl)c3)cc12 | / | / | 8% | / | 23µM* | 21µM*
CCOc1ccc(C(=O)COC(=O)Cc2n[nH]c(=O)c3ccccc23)cc1 | 38 | ? | / | -19 | 0.92µM* | 0.73µM*
COc1ccc(N(CC(=O)NCCSc2ccccn2)S(=O)(=O)c2ccccc2)cc1Cl | -7 | ? | 0% | -21 | 16µM* | ?
Cc1ccc(C2=Nc3ccccc3N=C(C(Cl)Cl)C2)cc1 | -26 | ? | 9% | -6 | 18µM* | 16µM*
COC(=O)c1c(NC(=O)c2nc(SCc3ccccc3C)ncc2Cl)sc2c1CCCC2 | / | / | 0% | / | -4% | -9%
CCCCCCOc1ccc(/C(C)=N/NC2=NCCN2)cc1[N+](=O)[O-] | -92* | -2% | 3% | 13 | ? | 10µM*
Cc1ccc(N2CC(NC(=O)CCCc3ccccc3)CC2=O)cc1 (stereo not given) | / | / | -3% | / | -29% | -5%
OCC1(Cc2ccccc2)CCN(Cc2cnc(-c3ccc(Cl)cc3)nc2)CC1 | -94* | 29% | 6% | 3 | ? | 23µM*
NS(=O)(=O)c1ccc2c(c1)C(=NO)c1cc(S(N)(=O)=O)ccc1-2 | -5 | 12% | / | -13 | 57% | -9%
Cc1ccc(CNC(=O)C2CCC(CNS(=O)(=O)c3ccc4c(c3)CCCC(=O)N4)CC2)cc1 (stereo not given) | / | / | -3% | / | 0% | -3%
CCCN(Cc1ccccc1)C(=S)Nc1ccc(SC(F)F)cc1 | -7 | 23µM* | 5% | -18 | 2% | ?
O=C(N/N=C/c1[nH]c2ccccc2c1Cl)c1cccc(Br)c1 | -84* | ? | -4% | 6 | 4% | ?
O=C(C1=C[C@@H](c2coc3ccccc3c2=O)C[C@@H](OCc2ccc(CO)cc2)O1)N1CCN(Cc2ccccc2)CC1 | ? | ? | 8% | 10 | 18µM* | ?
O=C(c1cc(C(F)(F)F)cc(C(F)(F)F)c1)N1CCC2(CC1)CN(c1ccccn1)C2 | / | / | / | / | 4.6µM* | 5.2µM*
Cc1nc(N2CCN(c3ccccn3)CC2)c2c(C)c(C(=O)Nc3c(C)cc(Br)cc3C)sc2n1 | ? | ? | 8% | 6 | ? | ?
Cc1cccc(N2CCN(CC(O)COc3ccccc3Cl)CC2)c1 (stereo not given) | 0 | -8% | 12% | -4 | ? | 16µM*
SMILES | IL-1B inflam inh | ELG1 DNA repair | TDP1 block | Giardia killer | DT40 TDP1 CPT | TDP1 cell noCPT
O=C(O)CNC(=O)c1ccc(NC(=O)/C(=C/c2ccccc2)NC(=O)c2ccccc2)cc1 | -7 | -1% | / | 25 | 7% | -7%
Cc1c(C)n(C)c2ccc(C(=O)NCCc3ccco3)cc12 | ? | 2% | 10% | -8 | ? | 16µM*
CCc1nc2c(OCc3c(C)noc3C)cccn2c1N(C=O)Cc1ccc(OC)cc1 | 6 | / | / | / | 23µM* | 15µM*
CC(C)CC(=O)N1CCC(N(CCc2ccccc2)Cc2ccccc2)CC1 | 6 | -30% | 6% | 16 | ? | ?
Cc1ccc(C2=CC(c3ccc(Cl)cc3)n3nc(-c4ccc(C)cc4)nc3N2)cc1 (stereo not given) | / | / | 4% | / | 33µM* | ?
FC(F)(F)c1cnc2c(c1)Nc1ccccc1S2 | -16 | ? | 3% | 16 | ? | 21µM*
O=C(c1ccc2c(c1)OCCO2)N(Cc1cccnc1)c1nc2c(Cl)cccc2s1 | / | / | 11% | / | ? | 23µM*
C[C@H](O)CNC(=O)c1[nH]cnc1C(=O)Nc1ccc(CNC(=O)OC(C)(C)C)cc1 | -10 | / | / | / | ? | ?
CC1Cc2ccccc2N1C(=O)c1cccnc1 (stereo not given) | 2 | -10% | -5% | -1 | -16% | 3%
O=C(COc1ccc(Oc2ccccc2)cc1)NC1CCS(=O)(=O)C1 (stereo not given) | 30 | ? | 0% | -11 | ? | ?
COc1cccc(/C=C/C(=O)Nc2ccc3nc4n(c(=O)c3c2)CCCC4)c1OC | -10 | ? | 3% | -7 | 21µM* | 18µM*
CS(=O)(=O)C1=NSC2=NC(=O)/C(=C\c3ccc(OC(=O)c4ccco4)c(Br)c3)C(=N)N21 | 4 | 15% | 5% | -22 | 3% | ?
CCOc1ccc(Br)cc1S(=O)(=O)Nc1cccnc1 | 9 | 10% | / | 9 | 6% | -9%
